Drawing on the supplement of paper PMC7156485, this text covers cell number and H1.0 immunofluorescence intensity for 19 molecules.

± gives the standard deviation of the averaged measurements.

What all share (settings): concentration: 10 µM; 24 h
In assay [1] the test system is HCC1569. Briefly: cell number relative to DMSO (% of DMSO); higher = more cells (less growth inhibition / toxicity). A digest of the protocol: (§1)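 After 24 h at 37 °C with compounds at 10 µM, in triplicate, HCC1569 and TDF cells were fixed with 3.7% formaldehyde. Immunostaining used a rabbit anti-H1.0 antibody and an AlexaFluor 647 secondary, with DAPI, and six fields per well were imaged at ×10. H1.0 nuclear intensity or cell number is presented as percent of the plate control, from the median of replicates, with HCC1569 values smoothed for positional effects.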

Assay [2] deals with TDF. Described as above. A digest of the protocol: as §1
The subject of assay [3] is TDF. Briefly: H1.0 immunofluorescence intensity relative to DMSO (% of DMSO); higher = stronger H1.0 induction, active = 120 or more. A digest of the protocol: as §1
The test system of assay [4] is HCC1569. Briefly: H1.0 immunofluorescence intensity relative to DMSO (% of DMSO); higher = stronger H1.0 induction, active = 140 or more. The method, boiled down:
as §1
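Wherever H1.0 immunofluorescence intensity relative to DMSO is given: TDF is a line of transformed human dermal fibroblasts of mesenchymal origin.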
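Wherever cell number relative to DMSO is given: TDF denotes transformed human dermal fibroblasts of mesenchymal origin.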

For the molecule `NCCc1c[nH]c2ccc(C(N)=O)cc12.O=C(O)C=CC(=O)O` [5-Carboxamidotryptamine maleate], the cell number was 100 in the assay on HCC1569 [1] and 103 in the assay with TDF [2]. Besides, the H1.0 immunofluorescence intensity in the assay with TDF [3] was 91.3 (inactive); in the assay with HCC1569 [4] it was 87.6 (inactive).

With `Cl.NCCc1ccc(O)cc1` [4-Hydroxyphenethylamine hydrochloride], the cell number with HCC1569 [1] worked out at 96.2; with TDF [2], 100. In addition, the H1.0 immunofluorescence intensity in the assay with TDF [3] was 96.7 (inactive); with HCC1569 [4], 100 (inactive).

With `CN1CCC(c2c[nH]c3ccc(O)cc23)CC1.O=C(O)C=CC(=O)O`, the cell number with HCC1569 [1] and in the assay on TDF [2] was 101 throughout. In addition, the H1.0 immunofluorescence intensity with TDF [3] is 93.8 (inactive); with HCC1569 [4], 82.3 (inactive).

Consider `CCCCCCC(C)(C)c1ccc(C2CC(O)CCC2CCCO)c(O)c1` (stereo unspecified), for which the cell number in the assay on HCC1569 [1] worked out at 99.3; in the assay with TDF [2] it was 109. Also, the H1.0 immunofluorescence intensity is 91.7 (inactive) with TDF [3] and 93 (inactive) in the assay with HCC1569 [4].

Turning to `Cl.Oc1ccc2c3c1OC1c4[nH]c5ccccc5c4CC4(O)C(C2)N(CC2CC2)CCC314` (stereo unspecified) [Naltrindole.HCl], the cell number came to 103 with HCC1569 [1] and 99.3 in the assay with TDF [2]. Further, the H1.0 immunofluorescence intensity in the assay on TDF [3] is 93.2 (inactive); in the assay with HCC1569 [4], 107 (inactive).

Consider `CC(N)Cc1cnc[nH]1.Cl.Cl` (stereo not drawn) [Histamine, R(-)-alpha-methyl-, dihydrochloride], for which the cell number stood at 97.4 in the assay on HCC1569 [1] and 102 in the assay on TDF [2]. Also, the H1.0 immunofluorescence intensity is 95.5 (inactive) in the assay on TDF [3] and 93.1 (inactive) with HCC1569 [4].

Turning to `CC(C)CC1C(=O)N2CCCC2C2(O)OC(NC(=O)C3C=C4c5cccc6[nH]c(Br)c(c56)CC4N(C)C3)(C(C)C)C(=O)N12.CS(=O)(=O)O` (stereo unspecified) [Bromocriptine mesylate], the cell number in the assay on HCC1569 [1] turned out to be 99.5 ± 2.3; with TDF [2], 102.8 ± 0.3. The H1.0 immunofluorescence intensity is 94.1 (inactive) in the assay with TDF [3] and 102 (inactive) in the assay with HCC1569 [4].

For the molecule `NCC1(CC(=O)O)CCCCC1` [Gabapentin], the cell number in the assay with HCC1569 [1] was 104 ± 4.7; in the assay with TDF [2], 108 ± 6.5. Further, the H1.0 immunofluorescence intensity in the assay on TDF [3] was 94.7 (inactive); in the assay with HCC1569 [4], 93.5 (inactive).

Turning to `O=P([O-])(O)C(Cl)(Cl)P(=O)([O-])O.[Na+].[Na+]` [Clodronic acid], the cell number with HCC1569 [1] and with TDF [2] was 101 in each case. Further, the H1.0 immunofluorescence intensity was 93.4 (inactive) in the assay on TDF [3] and 96.4 (inactive) in the assay on HCC1569 [4].

Consider `CC1=C2C3OC(=O)C(C)C3CCC2(C)C=CC1=O` (stereo unspecified) [Santonin], for which the cell number in the assay on HCC1569 [1] came to 103; with TDF [2] it was 97.9. Further, the H1.0 immunofluorescence intensity is 95.5 (inactive) in the assay with TDF [3] and 92.6 (inactive) with HCC1569 [4].

Consider `CN1CC(CO)C=C2c3cccc4[nH]cc(c34)CC21` (stereo unspecified) [Lysergol], for which the results for the cell number in the assay with HCC1569 [1] and with TDF [2] were 100 and 106, respectively. Moreover, the H1.0 immunofluorescence intensity in the assay with TDF [3] was 102 (inactive); with HCC1569 [4], 87.6 (inactive).

Regarding `CC1OC1P(=O)([O-])[O-].[Na+].[Na+]` (stereo unspecified) [Phosphomycin disodium], the cell number came to 100 in the assay with HCC1569 [1] and 91.3 with TDF [2]. The H1.0 immunofluorescence intensity in the assay with TDF [3] and in the assay on HCC1569 [4] was 101 (inactive) each time.

As to `Cl.Cl.NNCc1cccc(O)c1` [3-Hydroxybenzylhydrazine dihydrochloride], the values for the cell number in the assay on HCC1569 [1] and in the assay on TDF [2] were 46.1 and 48.9, respectively. Also, the H1.0 immunofluorescence intensity was 117 (inactive) in the assay on TDF [3] and 104 (inactive) in the assay with HCC1569 [4].

Turning to `CC12NC(Cc3ccccc31)c1ccccc12.O=C(O)C=CC(=O)O` (single isomer, unassigned; (+)) [(+)-MK-801 hydrogen maleate], the cell number with HCC1569 [1] came to 103; in the assay with TDF [2], 99. In addition, the results for the H1.0 immunofluorescence intensity with TDF [3] and in the assay with HCC1569 [4] were 98.6 (inactive) and 89.3 (inactive), respectively.

Take `CCCCCC(C=CC=CCC=CCC=CCCCC(=O)O)OO` (stereo unspecified): the cell number in the assay on HCC1569 [1] is 106; in the assay with TDF [2], 100. The H1.0 immunofluorescence intensity with TDF [3] was 96.4 (inactive); with HCC1569 [4], 113 (inactive).

For `CC1=C(C)C(=O)C(CCC(C)(O)CCCC(C)CCCC(C)CCCC(C)C)=C(C)C1=O` (racemic), the figures for the cell number in the assay with HCC1569 [1] and with TDF [2] were 99 and 104, respectively. Besides, the figures for the H1.0 immunofluorescence intensity in the assay with TDF [3] and in the assay with HCC1569 [4] were 98.7 (inactive) and 101 (inactive), respectively.

`CC1CC(C)C(=O)C(C(O)CC2CC(=O)NC(=O)C2)C1` (stereo unspecified) [Cycloheximide]: the cell number with HCC1569 [1] came out at 64.3; in the assay on TDF [2], 41.7. Also, the H1.0 immunofluorescence intensity in the assay with TDF [3] is 110 (inactive); with HCC1569 [4], 139 (inactive).

For the molecule `CN1CCc2cc3c(cc2C1C1OC(=O)c2c1ccc1c2OCO1)OCO3` (single isomer, unassigned; (+)) [(+)-Bicuculline], the cell number in the assay with HCC1569 [1] was 92.1 ± 16; in the assay with TDF [2] it was 89.1 ± 15. Moreover, the H1.0 immunofluorescence intensity in the assay on TDF [3] was 98.9 (inactive); in the assay on HCC1569 [4], 92.6 (inactive).

As for `CNCCc1ccc(O)c(O)c1.Cl` [N-Methyldopamine hydrochloride], the cell number was 105 in the assay with HCC1569 [1] and 92.2 with TDF [2]. Also, the H1.0 immunofluorescence intensity is 95.3 (inactive) in the assay with TDF [3] and 94 (inactive) in the assay with HCC1569 [4].
